# Data taken from PubChem BioAssay (NCI).
# About 83,000 compounds went through this panel and 20% of them were active in at least one assay; those are over-represented in the sample as a whole.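 Activity criterion: percent growth below 10, measured after cells in 96-well plates were exposed to a single compound concentration for 48 hours.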 Values without a mark were called inactive. Calls of active or inactive are those of the source.
# Tests used:
# Experiment in all cases: NCI-60 one-dose screen, 48 h (100 = growth as untreated, 0 = no growth, -100 = all killed)
# Conditions in all cases: 10 µM
# NCI-H23 lung = test system: NCI-H23 lung
# NCI-H226 lung = test system: NCI-H226 lung
# NCI-H322M lung = test system: NCI-H322M lung
# HOP-62 NSCLC = test system: HOP-62 NSCLC
# NCI-H460 lung = test system: NCI-H460 lung
# HOP-92 NSCLC = test system: HOP-92 NSCLC
# NCI-H522 lung = test system: NCI-H522 lung
# A549/ATCC NSCLC = test system: A549/ATCC NSCLC
# 786-0 renal = test system: 786-0 renal
# COLO 205 colon = test system: COLO 205 colon
Compound,growth (NCI-H23 lung),growth (NCI-H226 lung) [%],growth (NCI-H322M lung),growth (HOP-62 NSCLC),growth (NCI-H460 lung),growth (HOP-92 NSCLC),growth (NCI-H522 lung),growth (A549/ATCC NSCLC),growth (786-0 renal),growth (COLO 205 colon)
CCOC(=O)c1sc(NC(=O)c2cc(OC)c(OC)c(OC)c2)nc1C,93.3%,88.8,161%,116%,108%,46.9%,67.4%,101%,114%,122%
CCN(CC)CC(O)Cc1ccc(OC)cc1 (stereo not given),108%,99.5,121%,104%,117%,108%,97.8%,104%,100%,109%
COc1ccc2c(c1)/C(=C/c1cc(OC)c(OC)c(OC)c1)C(=O)N2C,34.2%,19.3,39.5%,57.5%,-6.11% (active),-7.03% (active),-15.1% (active),14.5%,29.4%,-36.8% (active)
CCCCCCCCCCCCCC[n+]1ccc(C)cc1,-19% (active),31.7,5.57% (active),-39.2% (active),-74.1% (active),-49.7% (active),-11.8% (active),-30.5% (active),-3.94% (active),-89.9% (active)
O=c1c2cccc3c(Nc4ccc(Br)cn4)ccc(c32)c2nc3ccccc3n12,81.3%,93.2,77.9%,87.6%,86.6%,62.4%,89.4%,106%,96.9%,88.2%
Cc1ncc([N+](=O)[O-])n1CCOc1ccc(C(=O)/C=C/c2ccc(C(F)(F)F)cc2)cc1,88%,76.2,66.4%,88.9%,79.5%,67.1%,67.1%,55.5%,63.3%,61.2%
COc1ccc(-n2nnc3c(sc4ccccc43)c2=O)cc1,68.5%,24.7,37.7%,-8.23% (active),-18.2% (active),-4.08% (active),56.6%,10.8%,21.4%,80.7%
C[C@@H]1C(=O)N(C[C@H](Cc2ccccc2)NC(=O)OCc2ccccc2)[C@]1(Cc1ccccc1)C(=O)OCc1ccccc1,34.3%,48.5,72.4%,70.9%,34.9%,51.2%,28.9%,20.8%,58.3%,7.23% (active)
NC(=O)c1ccc(Br)o1,95.1%,104,104%,91.7%,109%,114%,88.3%,109%,96.8%,103%
Cc1noc(C)c1-c1ccc2nc(NC(=O)[C@H]3CCN(C#N)C3)cn2c1,76.1%,91.1,99.3%,92.8%,98.7%,67.3%,25.2%,94.6%,78.6%,82.6%
FC(F)(F)c1ccc(-c2nc(-c3nc4cc(Cl)c(Cl)cc4[nH]3)c3ccccn23)cc1,75.1%,55.2,61.2%,64%,60.4%,37.9%,74.8%,62%,56.3%,87.1%
Nc1cc(O)cc(O)c1,93.9%,107,104%,88.1%,106%,93.4%,94%,106%,93.9%,102%
CCn1nc(-c2ccc(C(=O)OC)cc2)nc2c(=O)n(C)c(=O)nc1-2,104%,33.5,45.4%,-1.34% (active),47.8%,-13.1% (active),77%,35.8%,-18.7% (active),87.2%
C=CCn1ccc(=O)nc1SC,107%,112,111%,97.1%,104%,97.3%,100%,111%,101%,106%
